Assay results: paper PMC8384837, “Expanding the binding specificity for RNA recognition by a PUF domain”

target: PUM1 PUF domain R5-RQC (Homo sapiens, UniProt Q14671 828-1176, C1007R;R1008Q;Q1011C); experiment: yeast three-hybrid, YBZ-1, SC-Leu-His + 0.5 mM 3-AT, 4 days; conditions: tags: N-Gal4 AD-HA kept; label: inside an RPR1-promoter hybrid RNA with tandem MS2 sites; ssRNA
How it was run: (§1)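 Sequencing with Illumina followed PCR amplification of the repeat regions from transformants grown four days on SC-Leu (input) or SC-Leu-His + 0.5 mM 3-AT (selection). The transformants were strain YBZ-1 with a LexA–MS2 coat fusion and a HIS3 reporter, carrying Pumilio-1 PUF domain libraries and matching RNA elements. The interaction score is the log change in variant frequency from input to selection, computed in log2 with a pseudocount of 1 for absent variants.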

PUM1 PUF domain R5-RQC, sequence (Q14671 828-1176 C1007R/R1008Q/Q1011C): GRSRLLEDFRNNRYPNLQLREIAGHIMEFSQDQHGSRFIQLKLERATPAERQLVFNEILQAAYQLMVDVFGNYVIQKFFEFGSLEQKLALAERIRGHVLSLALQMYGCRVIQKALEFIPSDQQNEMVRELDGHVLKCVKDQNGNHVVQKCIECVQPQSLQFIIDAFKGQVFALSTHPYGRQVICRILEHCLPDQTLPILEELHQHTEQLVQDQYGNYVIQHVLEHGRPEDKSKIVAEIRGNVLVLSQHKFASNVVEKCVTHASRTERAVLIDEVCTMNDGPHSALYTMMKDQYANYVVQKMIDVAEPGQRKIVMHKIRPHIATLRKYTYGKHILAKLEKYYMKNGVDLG

Sequence	binding signal
GGCUAGAACUAGUGGAUCCCCCGGCGCCCGGCGGCUCGAGCCCGGGUAAGUGUCAAUAGUCUGCAUGCCGCCGGGCGCCAUGCCUGCAGGUCGACUCUAGAAAACAUG	4.74 log2 enrichment (interaction score)
GGCUAGAACUAGUGGAUCCCCCGGCGCCCGGCGGCUCGAGCCCGGGUAAGUGUUAAUAGUCUGCAUGCCGCCGGGCGCCAUGCCUGCAGGUCGACUCUAGAAAACAUG	4.83 log2 enrichment (interaction score)
GGCUAGAACUAGUGGAUCCCCCGGCGCCCGGCGGCUCGAGCCCGGGUAAGUGUAAAUAGUCUGCAUGCCGCCGGGCGCCAUGCCUGCAGGUCGACUCUAGAAAACAUG	1.84 log2 enrichment (interaction score)

target: PUM1 PUF domain R5-RFD (Homo sapiens, UniProt Q14671 828-1176, C1007R;R1008F;Q1011D); experiment: as above; conditions: tags: N-Gal4 AD-HA kept; label: inside an RPR1-promoter hybrid RNA with tandem MS2 sites; ssRNA
Sequence (Q14671 828-1176 C1007R/R1008F/Q1011D): as the sequence (Q14671 828-1176 C1007R/R1008Q/Q1011C) above, with Q181F, C184D counted along it
How it was run: as §1

Sequence	binding signal
GGCUAGAACUAGUGGAUCCCCCGGCGCCCGGCGGCUCGAGCCCGGGUAAGUGUCAAUAGUCUGCAUGCCGCCGGGCGCCAUGCCUGCAGGUCGACUCUAGAAAACAUG	4.17 log2 enrichment (interaction score)
GGCUAGAACUAGUGGAUCCCCCGGCGCCCGGCGGCUCGAGCCCGGGUAAGUGUGAAUAGUCUGCAUGCCGCCGGGCGCCAUGCCUGCAGGUCGACUCUAGAAAACAUG	2.73 log2 enrichment (interaction score)
GGCUAGAACUAGUGGAUCCCCCGGCGCCCGGCGGCUCGAGCCCGGGUAAGUGUUAAUAGUCUGCAUGCCGCCGGGCGCCAUGCCUGCAGGUCGACUCUAGAAAACAUG	4.39 log2 enrichment (interaction score)
GGCUAGAACUAGUGGAUCCCCCGGCGCCCGGCGGCUCGAGCCCGGGUAAGUGUAAAUAGUCUGCAUGCCGCCGGGCGCCAUGCCUGCAGGUCGACUCUAGAAAACAUG	2.18 log2 enrichment (interaction score)
